Assay outcomes deposited in PubChem BioAssay by National Center for Advancing Translational Sciences (NCATS).
BAZ2B inh – inhibitors of human BAZ2B bromodomain; Q9UIF8; AlphaScreen BAZ2B-H3K14Ac peptide displacement; Potency, µM (top dose mostly 114 µM), hits mostly inhibitors; hit rate 4.4% among 360,000; AID 504333; note: nearly all actives have a fitted effect of over 60% in size
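AlphaScreen luminescence quantifies BAZ2B engagement of H3K14Ac peptide; the protein and biotinylated peptide are both at 50 nM final, buffer PBS pH 7.4 with 0.01% Tween-20, all steps at room temperature.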
JMJD2A Tudor – JMJD2A Tudor domain (human) inhibition | AlphaScreen JMJD2A-Tudor / H3K4me3 peptide binding | Potency, µM (top dose mostly 114 µM), actives largely listed as inhibitors | hit rate 4.4% among 390,000 | AID 504339; note: nearly all actives have a fitted effect of over 50% in size
HP1b chromo inh – HP1-beta chromodomain-methylated histone interaction inhibition | hit rate 0.56% among 390,000 | Potency, µM (series often up to 114 µM), hits mostly inhibitors | AlphaScreen HP1-beta / biotin-H3K9me3 peptide binding | P83916; note: nearly all actives have a fitted effect of over 70% in size
Target sequence (P83916 whole entry, looked up): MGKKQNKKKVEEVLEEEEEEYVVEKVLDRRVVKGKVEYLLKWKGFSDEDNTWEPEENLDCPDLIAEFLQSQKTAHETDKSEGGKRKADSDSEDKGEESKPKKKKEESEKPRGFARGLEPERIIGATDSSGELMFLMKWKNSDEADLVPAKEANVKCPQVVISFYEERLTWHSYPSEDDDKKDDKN
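HP1-beta protein (50 nM final) preincubated 30 min at room temperature with biotinylated H3(1-18)K9me3 peptide (50 nM) in PBS pH 7.4, 0.01% Tween-20, then compound added for 30 min. AlphaScreen streptavidin donor/nickel chelate acceptor beads (10 ug/mL final), 30 min dark, luminescence read.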
GLS inhibitor – glutaminase GLS (human) inhibition; hit rate 0.21% among 410,000; O94925; Potency, µM (series often up to 45.5 µM), most hits filed as inhibitors; GLS enzymatic activity, qHTS titration
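hKGA in 45 mM KH2PO4 (pH 8.2), 0.02% Tween-20 with compound, then 1mM L-Glutamine (stock as added) plus glutamate oxidase/HRP/Amplex red coupling mix. Fluorescence read initially and after 30 min at RT; signal change reflects glutamate formation.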
G9a inh – G9a (human) methyltransferase inhibition; Q96KQ7; G9a H3K9 monomethylation, AlphaScreen, 2 h; Potency, µM (top dose mostly 102 µM), usual class: inhibitors; hit rate 8.8% among 350,000; AID 504332; note: nearly all actives have a fitted effect of over 75% in size
Target sequence (Q96KQ7 913-1193 limits assumed): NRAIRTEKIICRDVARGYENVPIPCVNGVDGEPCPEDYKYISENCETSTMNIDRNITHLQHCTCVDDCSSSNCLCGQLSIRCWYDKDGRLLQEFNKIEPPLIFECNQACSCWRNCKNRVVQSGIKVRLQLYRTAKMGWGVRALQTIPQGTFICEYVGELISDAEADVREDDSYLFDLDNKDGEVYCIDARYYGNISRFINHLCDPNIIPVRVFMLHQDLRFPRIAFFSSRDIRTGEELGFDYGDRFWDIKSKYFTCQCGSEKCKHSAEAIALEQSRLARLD
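AlphaScreen detection with an anti-monomethyl H3K9 antibody quantified product after a 2 h room-temperature reaction containing 500 nM biotinylated H3K9 peptide, 20 µM SAM and 20 nM enzyme, which had been preincubated 15 min with compound.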
Hits are given with their value; 0 = inactive; ? = inconclusive; - = not tested or not shown; ! = not active in a repeat; [ ] = dose if it differs, or a comment. Hits are enriched below; roughly 10% of the tested compounds scored in any of these assays. Calls come from the whole dose curve; as a rule, active = well fitted curve in the direction sought with a large enough effect; inconclusive = small, poorly fitted or top-dose-only effect, or another doubt; inactive = no such curve, though single readings can be large; an effect the other way counts as inactive or inconclusive.

SMILES	BAZ2B inh	JMJD2A Tudor	HP1b chromo inh	GLS inhibitor	G9a inh
Cc1nc(Nc2ccccc2)sc1C	?	?	0	0	13µM
CCCCNc1c(N)n(CCCC)c(=O)[nH]c1=O	0	-	-	-	0
Cc1cccc(-c2cc3nc4c(c(NCc5ccco5)n3n2)CCCC4)c1	0	79µM	0	0	0
O=C1OCCN1c1ccccc1	-	0	0	0	-
O=C(C1CCCN(Cc2ccccc2F)C1)N1CCCCC1 (stereo unspecified)	20µM	4µM	45µM	0	10µM
FC(F)(F)c1ccccc1NC(=S)Nn1cnnc1	0	0	?	0	7.08µM
CCCC(=O)N1CCC1(C)C(=O)Nc1ccc2c(c1)CCN2C(C)=O (stereo unspecified)	-	-	-	0	-
COc1ccc(N2C(=O)CC(N3CCN(Cc4ccc5c(c4)OCO5)CC3)C2=O)cc1 (stereo unspecified)	0	0	0	0	40µM
C=CCN=C1N[C@@H](c2ccccc2)C(C(=O)OC)=C(C)N1CC	0	0	0	0	40µM!
CCCCCCOc1ccc(N2C(=O)CC(NCc3ccc(S(N)(=O)=O)cc3)C2=O)cc1 (stereo unspecified)	0	0	0	0	0
COC(=O)c1cc2sc(C)cc2n1Cc1ccccc1	0	0	0	0	0
COc1ccc2c(c1)CCCC2NS(=O)(=O)OCC(Cl)(Cl)Cl (stereo unspecified)	0	0	0	0	-
COc1ccc2c3c(c(=O)oc2c1)C1O[C@](c2ccsc2)(Cc2cc(C#N)ccc21)O3	13µM	-	-	-	?
CC(C)(C)N(Cc1ccc2c(c1)OCO2)C(=O)/C=C\S(=O)c1ccccc1 (stereo unspecified)	-	0	0	0	-
Clc1cccc(-n2ncc3c(NC4CCCCC4)ncnc32)c1	0	0	0	0	0
O=C(O)c1n[nH]c2ccccc12	0	28µM	0	0	?
C#CC[N+]1(CC#Cc2ccc(C#CC[N+]3(CC#C)CCOCC3)cc2)CCOCC1	0	0	0	0	8.9µM
Clc1cccc(-n2ncc3c(NCCCn4ccnc4)ncnc32)c1	28µM	?	0	0	0
Cc1ccn2c(Nc3c(C)cccc3C)c(-c3ccc(Cl)s3)nc2c1	5.6µM	?	?	0	7.1µM
CSc1ccc(CNC(=O)CN2C(=O)C3CCCCN3c3ccc(C(=O)N4CCCC4)cc32)cc1 (stereo unspecified)	0	0	0	0	0
COCCCNCCOc1ccc(C)cc1[N+](=O)[O-]	?	1µM	?	0	14µM
Fc1ccc2nc(Nc3nc4cc5c(cc4s3)OCO5)sc2c1	0	0	0	0	0
CC(C)c1ccc(O)c(N)c1	?	0	0	0	1.4µM
Clc1cccc(OCCn2cncn2)c1Cl	56.2µM	0[11.4 µM]	0	0	?
COc1ccc(S(=O)(=O)Nc2ccccc2C(=O)NCc2ccco2)cc1	?	0[11.4 µM]	0	0	14µM
SMILES	BAZ2B inh	JMJD2A Tudor	HP1b chromo inh	GLS inhibitor	G9a inh
Cn1ccs/c1=N\C(=O)Nc1cccc(C(F)(F)F)c1	0	0	0	0	0
COc1ccc(/C=C2\Sc3ccc(C(=O)N4CCCC4)cc3N(C)C2=O)cc1OC	0	0	0	0	45µM
COc1ccc2nc(SCC(=O)N3CCNC3=O)[nH]c2c1	0	0	0	0	0
Cc1nn(-c2ccccc2)c2sc(C(=O)Nc3cccc(Br)c3)cc12	0	0	0	0	0
CCOC(=O)CSc1nc(-c2ccccc2)ns1	0	0	0	?	8.9µM
COc1ccc(-c2cc(-c3ccco3)[nH]c(=O)c2C#N)cc1OC	56µM	?	0	0	10µM
C/C(=N\NC(=O)c1ccncc1)c1cc2ccccc2o1	0	0	0	0	0
COc1ccccc1CCNC(=O)c1ccc2c(c1)c(C)c(C)n2C	?	?	?	0	0
O=C(c1cccc(F)c1)N1CCCC(C(=O)N2CCCCC2)C1 (stereo unspecified)	0	0	0	0	0
COc1cccc(C(=O)N2CCN(Cc3ccc(OC)cc3OC)CC2)c1	25.1µM	12.6µM	?	0	7.94µM
CC(Sc1nc2sc3c(c2c(=O)n1-c1ccccc1)CCCC3)C(=O)O (stereo unspecified)	0	0	0	0	-
CCOc1cc(N2CCOCC2)c(OCC)cc1NC(=O)c1ccc(OC)c(S(=O)(=O)N2CCOCC2)c1	-	0	0	0	-
Cc1c(C(=O)N2CCN(CC(=O)Nc3ccccc3Cl)CC2)oc2ccc(Br)cc12	0	0	0	0	0[2.33 µM]
COc1ccccc1C(=O)NCCNC(=O)c1ccco1	0	25µM	?	0	0
COc1ccc(CNC(=O)COC(=O)c2ccc(F)c(S(=O)(=O)N3CCOCC3)c2)cc1	-	0	0	0	-
Nc1c(C(=O)Nc2ccccc2)sc2nc(-c3cccnc3)ccc12	0	-	-	-	?
COc1ccccc1Nc1nn2c(=O)c3ccc(C(=O)NC4CCCCC4)cc3nc2s1	0	0	0	0	0
CCCCCCCC[n+]1c(C)n(-c2ccccc2)c2ccc(NC(C)=O)cc21	0	0	0	0	40µM
C=CCOc1c(Cl)cc(CNn2cn[nH]c2=S)cc1OC	0	?	0	0	?
Cc1cc(C)cc(N=C2SC(CC(=O)Nc3ccccc3)C(=O)N2CCN2CCOCC2)c1 (stereo unspecified)	?	?	0	0	50µM
COc1cc(/C=C(/C#N)C(=O)Nc2ccccc2)ccc1OCc1ccc(C(=O)O)cc1	56.2µM	56.2µM	0	0	?
O=C(/C=C/c1ccccc1[N+](=O)[O-])c1ccccc1Br	32µM	56µM	?	0	40µM
Cc1ccc(S(=O)(=O)NNC(=O)c2cccnc2)cc1	-	0	0	0	0
CC(C)(Oc1ccc(Cl)cc1)C(=O)Nc1nc2ccc(S(C)(=O)=O)cc2s1	0	0	0	0	11µM
COC(=O)c1ccc(CC(=O)c2c(C)cc(O)cc2O)o1	?	?	0	0	44.7µM
CCOC(=O)COn1c(-n2nc(C)cc2C)nc2ccccc2c1=O	0	0	0	0	0
O=CN(Cc1nc2ccccc2[nH]1)c1ccc(C(=O)O)cc1	-	0	0	0	-
Cc1ccc(C)c(N2CCN(S(=O)(=O)c3ccc4c(c3)C(C)(C)C(=O)N4C)CC2)c1	?	0	0	0	-
CC12CCC(C(=O)Nc3nc4ccc(Br)cc4s3)(OC1=O)C2(C)C (stereo unspecified)	?	0	0	0	-
O=C(Cc1cccs1)N=Nc1c(O)[nH]c2ccccc12	0	0	0	0	0
